Laboratory results published in PubChem BioAssay (NCATS).
Several values for one entry are separate records, joined by “and”; a condition that tells them apart may be missing. Equal entries are not always repeated. Records with an inconclusive call do not appear. Activity calls are given as the source filed them. Unless noted, the call rests on the fitted dose curve; in most records, active means well fitted curve in either direction with a large enough effect (not every such curve was filed as active); inconclusive means small, poorly fitted or top-dose-only effect, or another doubt; inactive means flat fitted curve, though single readings scatter.

Legend:
[1] = AP1 Signaling Pathway (AID 357); further: on the % scale 0 is the no-effect control and ±100 the full control effect
Summary of the method: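 ME-180 cells with beta-lactamase reporter under AP-1 response element, stimulated with EC50 EGF; compounds tested in titration series, 5 h at 37 °C. CCF4 substrate added 2.5 h at room temperature; 460/530 nm emission ratio gave %activity and AC50.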

[2] = biological target: Cytochrome P450 1A2 (Homo sapiens) (UniProt P05177); experiment: p450-cyp1a2 (AID 410; calls by dose curve; further: potency means the concentration at half of the fitted maximal effect;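 on activity change, negative = inhibition: -100% = full effect of reference inhibitor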)
Summary of the method: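 Read-out is luminescence from luciferin produced by CYP1A2 demethylation of Luciferin-ME (100uM, at Km). Detection reagent stopped the 60 min NADPH-dependent reaction; signals were normalized to 57 uM furafylline.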

[3] = NFAT Signaling Pathway (AID 444); details: Jurkat NFAT-bla M1, carbachol, beta-lactamase ratio, 5 h; at 17.2 µM (top of the series) unless noted;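 further: carbachol stimulus at about its EC50 of 1 µM final; on the % scale 0 is the no-effect control and ±100 the full control effect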
Summary of the method: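 Jurkat cells with NFAT-driven β-lactamase reporter and co-expressed M1 receptor, stimulated with carbachol (final 1 uM, ~EC50), compound titration, 5 h at 37 °C. CCF4 loaded 1 h at RT; 460/530 nm ratio gave %activity and AC50.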

[4] = Stat Signaling Pathway (AID 446);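 further: ME-180 cervical cancer cells given 40 pM IL-6 alongside compound; SIE-controlled beta-lactamase reporter measured as 460/530 nm FRET emission ratio; on the % scale 0 is the no-effect control and ±100 the full control effect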
Summary of the method: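 Overnight-plated ME-180 cells bearing a STAT Inducible Element beta-lactamase reporter; 5 h co-exposure to compound and 40 pM IL-6; values normalized to 300 pM IL-6 and 125 nM JAK inhibitor controls.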

[5] = biological target: Glucocorticoid receptor (Homo sapiens) (UniProt P04150); experiment: GR-GFP Redistribution (AID 450;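 active means compounds whose dose series gives a full or clear partial fitted curve of increased nuclear translocation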; further: potency means the concentration at half of the fitted maximal effect); details: U2OS GR-GFP nuclear translocation, laser cytometry, 2 h
[6] = biological target: Glucocorticoid receptor (Homo sapiens) (UniProt P04150); experiment: GR-EFC Redistribution (AID 451; calls by dose curve; further: potency means the concentration at half of the fitted maximal effect); details: CHO-K1 GR-EFC translocation, beta-gal luminescence, 2 h
Summary of the method: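 CHO-K1 cells expressing nuclear EA and GR-ED fragments of b-gal; compounds titrated up to 46 uM final, 2 h at 37 C. GR nuclear translocation read as complemented b-gal luminescence after 1 h RT detection.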

[7] = biological target: Mitogen-activated protein kinase 10 (Mus musculus) (UniProt Q61831); experiment: JNK3 AlphaScreen Assay (AID 530);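 further: kinase came from lysate of stimulated human HepG2 cells; signal reports phosphorylation of biotinylated GST-cJun 1-79 at Ser73 with 10 µM ATP; on the % scale 0 is the no-effect control and ±100 the full control effect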
Summary of the method: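 HepG2 lysate (IL-1b/TNFa pre-activated) + biotin-GST-cJun 1-79 + anti-pSer73 cJun; cpd titration, 15 min RT; ATP 10 uM start; Tris pH 7.6, MgCl2, DTT, vanadate; beads in EDTA buffer; AlphaScreen.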

[8] = Cell Viability - BJ (AID 421; calls by dose curve;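 further: potency means the concentration at half of the fitted maximal effect; cells exposed to compound for 40 hours at 37 °C before readout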); details: BJ fibroblast viability, qHTS
Summary of the method: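 Quantitative HTS: ATP depletion in BJ cells after 40 hr compound exposure in complete culture medium, detected with CellTiter-Glo; AC50 from standard Hill fits.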

[9] = Cell Viability - Jurkat (AID 426;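 active means dose-dependent loss of cell ATP signal giving a full or clear fitted curve, ranked by lower potency value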;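 further: potency means the concentration at half of the fitted maximal effect; cells exposed to compound for 40 hours at 37 °C before ATP read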); details: qHTS
Summary of the method: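 Cytotoxicity was scored as loss of cellular ATP, measured by luciferase-based luminescence, in Jurkat clone E6-1 cells after 40 h compound treatment; tamoxifen and doxorubicin served as positive controls.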

[10] = Cell Viability - Hek293 (AID 427;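 active means compounds whose dose-response curve shows a full or clear partial loss of cell viability, called from curve shape rather than a numeric limit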;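 further: potency means the concentration at half of the fitted maximal effect; cells exposed to compound for 40 hours at 37 °C before reading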); details: qHTS
Summary of the method: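 AC50 values derive from Hill-modelled concentration-response of ATP-based luminescence, normalized between DMSO-only and 100 uM tamoxifen controls. Cells were exposed in complete culture medium for 40 hr at 37 °C before detection.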

[11] = Cell Viability - HepG2 (AID 433; calls by dose curve;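 further: potency means the concentration at half of the fitted maximal effect; potency for ATP loss meaning cytotoxicity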); details: qHTS
Summary of the method: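 HepG2 hepatocellular carcinoma cells (1500/well) were treated with compounds for 40 h at 37 °C in complete medium; intracellular ATP was read by CellTiter-Glo luminescence. Data were normalized to DMSO and 100 uM tamoxifen, and AC50 came from Hill fits.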

[12] = Cell Viability - MRC5 (AID 434; calls by dose curve;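 further: potency means the concentration at half of the fitted maximal effect; potency reflects cytotoxicity seen as loss of intracellular ATP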); details: MRC5 lung fibroblast viability, qHTS
Summary of the method: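 ATP luminescence read-out (CellTiter-Glo, 20 min RT) after 40 hr, 37 °C compound exposure of 1500 MRC5 cells/well. Data normalized to DMSO (basal) and 100 uM tamoxifen (100% inhibition); AC50 from standard Hill equation.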

[13] = Cell Viability - SK-N-SH (AID 435; calls by dose curve;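 further: potency means the concentration at half of the fitted maximal effect; compound exposure lasted 40 h at 37 °C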); details: SK-N-SH neuroblastoma cell viability qHTS
Summary of the method: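 SK-N-SH human neuroblastoma cells (1500/well) were exposed to compounds in complete medium for 40 h at 37 °C, and intracellular ATP was then measured by CellTiter-Glo luminescence. AC50 was taken from Hill fits, normalized to DMSO and 100 uM tamoxifen.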

[14] = Cell Viability - NIH 3T3 (AID 541; active means well fitted curve in the direction sought with a large enough effect; an effect the other way counts as inactive or inconclusive; further: nearly all actives have a fitted effect of over 25% in size; further: potency means the concentration at half of the fitted maximal effect;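 on activity change, negative = cytotoxicity: plate controls were DMSO alone for no effect and tamoxifen positive control for full effect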); details: NIH 3T3 cell viability, qHTS; activity change, negative = cytotoxicity: at 92.2 µM (top of the series)
Summary of the method: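 In this cytotoxicity screen, acute toxicity is scored as an ATP drop measured by CellTiter-Glo in NIH 3T3 fibroblasts following a 40 hr, 37 °C incubation with compound.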

[15] = Cell Viability - HUV-EC-C (AID 542; active means well fitted curve in the direction sought with a large enough effect; an effect the other way counts as inactive or inconclusive; further: nearly all actives have a fitted effect of over 35% in size; further: potency means the concentration at half of the fitted maximal effect)
Summary of the method: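 Concentration-dependent ATP loss in HUV-EC-C cells is the measure. Exposure lasts 40 hr at 37 °C; luminescence follows CellTiter-Glo addition, and Hill fits give AC50.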

[16] = Cell Viability - H-4-II-E (AID 543; active means well fitted curve in the direction sought with a large enough effect; an effect the other way counts as inactive or inconclusive; further: nearly all actives have a fitted effect of over 35% in size; further: potency means the concentration at half of the fitted maximal effect)
Summary of the method: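 AC50 from Hill-modelled qHTS concentration-response curves. H-4-II-E rat hepatoma cells in complete medium, 40 hr exposure at 37 °C, viability by CellTiter-Glo ATP luminescence.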

[17] = Cell Viability - SH-SY5Y (AID 544; active means well fitted curve in the direction sought with a large enough effect; an effect the other way counts as inactive or inconclusive; further: nearly all actives have a fitted effect of over 55% in size; further: potency means the concentration at half of the fitted maximal effect)
Summary of the method: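 Quantitative HTS in SH-SY5Y neuroblastoma cells, 40 hr treatment at 37 °C, ATP content by luciferase luminescence; AC50 from Hill fits.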

[18] = Cell Viability - Renal Proximal Tubule (AID 545; active means well fitted curve in the direction sought with a large enough effect; an effect the other way counts as inactive or inconclusive;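 further: 0% = DMSO only and -100% = 100 µM tamoxifen; nearly all actives have a fitted effect of over 40% in size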); details: renal proximal tubule cells viability, primary cells of rat origin; at 91.7 µM (top of the series)
Summary of the method: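 Primary rat renal proximal tubule cells (1000/well) were treated with compounds for 40 hr at 37 °C in complete medium. Intracellular ATP was measured by CellTiter-Glo luminescence, and AC50 values came from Hill-equation fits of concentration-response data.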

[19] = Cell Viability - Mesenchymal (AID 546; active means well fitted curve in the direction sought with a large enough effect; an effect the other way counts as inactive or inconclusive;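 further: cells exposed to compound for 40 hours before reading; 0% = DMSO only and -100% = 100 µM tamoxifen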)
Summary of the method: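 Human renal mesenchymal cells (glomerulus-derived), 1000 cells/well, 5 hr 37 °C pre-incubation; compound 40 hr, 37 °C; CellTiter-Glo, 20 min RT; luminescence; AC50 via Hill equation.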

Sequence of Cytochrome P450 1A2 (Homo sapiens) (P05177 whole entry, looked up): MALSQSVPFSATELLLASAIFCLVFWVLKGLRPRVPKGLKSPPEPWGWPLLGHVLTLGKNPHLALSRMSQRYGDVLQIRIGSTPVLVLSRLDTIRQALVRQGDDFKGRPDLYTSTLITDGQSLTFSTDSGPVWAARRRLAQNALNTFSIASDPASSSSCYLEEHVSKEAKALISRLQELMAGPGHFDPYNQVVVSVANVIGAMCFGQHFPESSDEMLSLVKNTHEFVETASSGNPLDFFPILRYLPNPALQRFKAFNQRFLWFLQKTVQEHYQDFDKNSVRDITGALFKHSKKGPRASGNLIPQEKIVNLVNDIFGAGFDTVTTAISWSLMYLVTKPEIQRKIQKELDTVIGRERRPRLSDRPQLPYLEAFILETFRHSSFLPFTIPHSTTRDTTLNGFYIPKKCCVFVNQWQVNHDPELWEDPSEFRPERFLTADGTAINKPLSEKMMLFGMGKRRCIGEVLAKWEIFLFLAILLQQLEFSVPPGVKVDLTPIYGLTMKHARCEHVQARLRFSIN
Sequence of Glucocorticoid receptor (Homo sapiens) (P04150 whole entry, looked up, the tested form may be a part): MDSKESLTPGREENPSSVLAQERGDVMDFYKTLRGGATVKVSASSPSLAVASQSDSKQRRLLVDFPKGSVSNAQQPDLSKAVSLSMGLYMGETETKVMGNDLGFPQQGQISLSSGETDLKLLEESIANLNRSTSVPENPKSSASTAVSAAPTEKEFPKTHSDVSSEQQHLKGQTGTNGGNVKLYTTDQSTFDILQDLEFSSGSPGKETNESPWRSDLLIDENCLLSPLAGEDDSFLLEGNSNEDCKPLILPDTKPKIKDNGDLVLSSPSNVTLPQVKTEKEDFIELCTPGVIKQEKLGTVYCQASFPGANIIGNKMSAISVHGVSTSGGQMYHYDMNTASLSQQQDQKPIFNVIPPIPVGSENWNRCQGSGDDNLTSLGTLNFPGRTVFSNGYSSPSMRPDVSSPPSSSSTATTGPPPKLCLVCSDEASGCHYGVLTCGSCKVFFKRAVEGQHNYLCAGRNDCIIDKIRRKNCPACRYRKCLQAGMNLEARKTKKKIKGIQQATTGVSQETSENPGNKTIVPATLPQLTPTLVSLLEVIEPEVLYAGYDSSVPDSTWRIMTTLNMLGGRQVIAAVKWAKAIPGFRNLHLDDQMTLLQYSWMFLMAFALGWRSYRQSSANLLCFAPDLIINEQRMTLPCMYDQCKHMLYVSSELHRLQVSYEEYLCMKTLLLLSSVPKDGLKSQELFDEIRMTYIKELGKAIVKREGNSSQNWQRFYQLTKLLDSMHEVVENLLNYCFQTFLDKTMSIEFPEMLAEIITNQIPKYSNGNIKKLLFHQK

CC(=O)N=c1sc(S(N)(=O)=O)nn1C
inactive: outcome [1] | Potency [2] | activity change, negative = inhibition [3] 0.015% and 12.3% | outcome [4] | Potency [5] > 20.6 µM | Potency [6] > 20.6 µM | outcome [7]

CC(=O)[C@H]1CC[C@H]2[C@@H]3C=CC4=CC(=O)CC[C@@]4(C)[C@H]3CC[C@]12C
inactive: outcome [1] | Potency [2] | outcome [4] | Potency [6] > 20.6 µM | outcome [7]

Cc1ncc(C[n+]2csc(CCO)c2C)c(N)n1
inactive: outcome [1] | activity change, negative = inhibition [3] -0.747% | outcome [4] | outcome [7]

Cn1nnnc1SCC1=C(C(=O)O)N2C(=O)[C@@H](NC(=O)[C@H](O)c3ccccc3)[C@H]2SC1
inactive: outcome [1] | activity change, negative = inhibition [3] 5.92% | outcome [4] | Potency [5] > 20.6 µM

CN1CCc2c(c3ccccc3n2Cc2ccccc2)C1
active: Potency [2] 5.01 µM
inactive: outcome [1] | outcome [4] | outcome [7]

CCCC(CCC)C(=O)OC1C[C@H]2CC[C@@H](C1)[N+]2(C)C (stereo partly specified)
inactive: outcome [1] | outcome [4]
active: activity change, negative = inhibition [3] -90.3%

CCCCC(=O)O[C@H]1CC[C@H]2[C@@H]3CCc4cc(O)ccc4[C@H]3CC[C@]12C
inactive: outcome [1] | outcome [4] | Potency [5] > 20.6 µM

CCCOc1cc(N)ccc1C(=O)OCCN(CC)CC
active: Potency [2] 12.6 µM
inactive: outcome [1] | outcome [4] | Potency [5] > 20.6 µM | Potency [6] > 20.6 µM | outcome [7]

CN1C(=O)OC(C)(C)C1=O
inactive: outcome [1] | Potency [2] | activity change, negative = inhibition [3] -1.31% | Potency [5] > 20.6 µM | Potency [6] > 20.6 µM | outcome [7]

Oc1ccc(/C=C/c2cc(O)cc(O)c2)cc1
active: Potency [14] 31.6 µM | Potency [16] 31.6 µM
inactive: outcome [1] | Potency [8] > 92 µM | Potency [9] > 92 µM | Potency [10] 52.8 µM | Potency [11] > 92 µM | Potency [12] > 92 µM | Potency [13] > 92 µM | outcome [4] | outcome [7] | Potency [15] | Potency [17] | activity change, negative = cytotoxicity [18] -14.2% | outcome [19]

CNC(=O)c1c(I)c(C(=O)NCC(=O)Nc2c(I)c(C(=O)O)c(I)c(C(=O)NCCO)c2I)c(I)c(N(C)C(C)=O)c1I
inactive: outcome [1] | Potency [2] | activity change, negative = inhibition [3] -16% | outcome [4] | outcome [7]

Cc1cc(C)c(NC(=O)C[C@H](CC(=O)O)c2cccc3ccccc23)c(C(=O)N2CCC3(CCCC3)CC2)c1
inactive: outcome [1] | Potency [2] | activity change, negative = inhibition [3] -7.66% [at 38 µM] | outcome [4] | Potency [5] > 46 µM | Potency [6] > 46 µM | outcome [7]

CC1=CC(=O)NS(=O)(=O)O1
inactive: Potency [8] > 92 µM | Potency [9] > 92 µM | Potency [10] > 92 µM | Potency [11] > 92 µM | Potency [12] > 92 µM | Potency [13] > 92 µM | outcome [7] | activity change, negative = cytotoxicity [14] -8.99% | Potency [15] | Potency [16] | Potency [17] | activity change, negative = cytotoxicity [18] -8.28% | outcome [19]

COc1cc(S(C)=O)ccc1-c1nc2ncccc2[nH]1 (stereo unspecified)
active: Potency [2] 0.251 µM
inactive: outcome [1] | activity change, negative = inhibition [3] 21.1% | outcome [4] | Potency [5] > 20.6 µM | Potency [6] > 20.6 µM

Cn1cc(NC(=O)c2cc(NC(=O)c3cc(NC=O)cn3C)cn2C)cc1C(=O)NCCC(=N)N
inactive: outcome [1] | outcome [4]

CCSc1ccc2c(c1)N(CCCN1CCN(C)CC1)c1ccccc1S2
inactive: outcome [4] | outcome [7]
active: Potency [2] 0.316 µM

CN(CCO)CC(O)Cn1cnc2c1c(=O)n(C)c(=O)n2C (stereo unspecified) (tested in a mixture with another compound)
inactive: outcome [1] | activity change, negative = inhibition [3] -24.9% | outcome [4]

C[C@H]1O[C@@H](O[C@H]2[C@@H](O)C[C@H](O[C@H]3[C@@H](O)C[C@H](O[C@H]4CC[C@@]5(C)[C@H](CC[C@@H]6[C@@H]5C[C@@H](O)[C@]5(C)[C@@H](C7=CC(=O)OC7)CC[C@]65O)C4)O[C@@H]3C)O[C@@H]2C)C[C@H](O)[C@@H]1O
inactive: Potency [12] > 92 µM | outcome [7] | Potency [16] | activity change, negative = cytotoxicity [18] -10.1% | outcome [19]
active: Potency [8] 0.00125 µM | Potency [9] 0.00438 µM | Potency [10] 0.0128 µM | Potency [11] 0.0159 µM | Potency [13] 0.0073 µM | activity change, negative = cytotoxicity [14] -91% | Potency [15] 0.02 µM | Potency [17] 0.0126 µM

O=C(O)Cc1cc(I)c(Oc2ccc(O)c(I)c2)c(I)c1
active: Potency [2] 12.6 µM
inactive: outcome [1] | activity change, negative = inhibition [3] -22.7% | outcome [4] | Potency [5] > 20.6 µM | Potency [6] > 20.6 µM | outcome [7]

C[C@]12CC[C@@H]3c4ccc(OC(=O)c5ccccc5)cc4CC[C@H]3[C@@H]1CC[C@@H]2O
inactive: outcome [1]

Cc1cccc(C)c1NC(=O)C1CCCCN1C (stereo unspecified)
inactive: outcome [1] | activity change, negative = inhibition [3] -26% | outcome [4] | Potency [5] > 20.6 µM

CC(=O)Oc1cccc2c1C(=O)c1c(OC(C)=O)cc(C(=O)O)cc1C2=O
inactive: outcome [1] | activity change, negative = inhibition [3] -21.4% | outcome [4] | Potency [5] > 20.6 µM

N[C@H](CC(=O)O)C(=O)O
inactive: outcome [1] | activity change, negative = inhibition [3] 13.7% [at 38 µM] | outcome [4] | Potency [5] > 46 µM | Potency [6] > 46 µM | outcome [7]

Cc1cc(-c2ccc(N=Nc3ccc4c(S(=O)(=O)O)cc(S(=O)(=O)O)c(N)c4c3O)c(C)c2)ccc1N=Nc1ccc2c(S(=O)(=O)O)cc(S(=O)(=O)O)c(N)c2c1O
active: Potency [2] 12.6 µM
inactive: Potency [5] > 46 µM | Potency [6] > 46 µM

N[C@@H](Cc1cc(I)c(Oc2ccc(O)c(I)c2)c(I)c1)C(=O)O
inactive: outcome [1] | activity change, negative = inhibition [3] 7.62% | outcome [4] | Potency [5] > 20.6 µM

CC(=O)Oc1cc(C(F)(F)F)ccc1C(=O)O
inactive: Potency [2] | activity change, negative = inhibition [3] 27.2% | outcome [4] | Potency [5] > 20.6 µM | Potency [6] > 20.6 µM | outcome [7]

O=C(O)Cc1nn(Cc2ccc(Br)cc2F)c(=O)c2ccccc12
active: Potency [2] 31.6 µM
inactive: outcome [7]
